What was measured:
Assay in all cases: PBM binding z-score (relative to random genomic background probes); higher = stronger binding; sequences stand for … in GC…GCGATTGACAGCGTAGAATGAAGG
[1] = tested on: RARb homodimer (NR concentration 270 nM)
Summary of the method: (§1)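 Each nuclear receptor dimer, without ligand, was incubated for 1 h on custom Agilent 4×180K protein-binding microarrays. Binding was detected with antibodies against each partner (one per run), and scanned fluorescence was regression-normalized. The binding z-scores are referenced to random human genomic background probes.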

[2] = tested on: RARg:RXRa (NR concentration 270 nM, RXRa partner concentration 90 nM)
Summary of the method: as §1

[3] = tested on: RARg homodimer (NR concentration 270 nM)
Summary of the method: as §1

[4] = tested on: RXRa DBDmut IVT, anti-RXR (DBD mutation: RXRa K156A/R161A, NR concentration 90 nM)
Summary of the method: as §1

[5] = tested on: RXRa homodimer (NR concentration 180 nM)
Summary of the method: as §1

[6] = tested on: THRa:RXRa (NR concentration 90 nM, RXRa partner concentration 90 nM)
Summary of the method: as §1

[7] = tested on: THRa homodimer (NR concentration 90 nM)
Summary of the method: as §1

[8] = tested on: VDR homodimer (NR concentration 270 nM)
Summary of the method: as §1

| Sequence | PBM binding z-score [1] | PBM binding z-score [2] | PBM binding z-score [3] | PBM binding z-score [4] | PBM binding z-score [5] | PBM binding z-score [6] | PBM binding z-score [7] | PBM binding z-score [8] |
| --- | --- | --- | --- | --- | --- | --- | --- | --- |
| CCTACTGGGCCATGAGGTCATTGATATCAACGTT | 3.32 | 3.54 | 2.78 | 1.42 | 3.58 | 3.97 | 4.36 | 4.75 |
| ATGTCTAGGTAACCAAGTTCAGTGAATGCCGAAC | 1.34 | 0.808 | 0.759 | 0.268 | 0.737 | 1.42 | 0.382 | 2.08 |
| CCTATTAGTTGACCATAAGGGCGACCGAAGCTCG | 1.12 | 0.591 | 0.438 | 0.516 | 0.491 | 0.798 | 0.626 | 0.694 |
| TGAATGAGGTTAAAGATCAGGGTACGTGGCGTCG | 1.27 | 2.36 | 1.42 | 1.41 | 3.5 | 2.78 | 0.878 | 1.25 |
| TCATATCGGTAAACAGGTGAAAGTCCGTAAGTTA | 0.664 | 0.475 | 0.211 | 1.26 | 0.834 | 0.552 | 0.248 | 0.533 |
| GGGACTGGGGCAAAGCAGGTTACCATAAGGTTGG | 1.75 | 0.941 | 0.994 | -1.03 | 0.55 | 3.3 | 1.32 | 0.624 |
| CCTAGCAGGCCAGGGACACTCAAGCATTTCGCTT | 0.112 | -0.238 | -0.144 | -0.269 | -0.377 | 0.512 | 0.193 | -0.34 |

From the supplement of paper PMC6555819
